Reference: PubChem BioAssay (EPA / NIEHS)
Where “and” joins values, the source holds several entries; their conditions need not be identical. Equal values may be shown once. Records with an inconclusive call do not appear. Calls of active or inactive are those of the source. The calls were made as follows, unless noted: active = hit-call score of the fitted dose curve at least 0.9, where 1 is the maximum; inactive = score below 0.9.

How the values were obtained:
[1] = target: Myc proto-oncogene protein (Homo sapiens) (UniProt P01106); assay: ATG_Myc_CIS: Attagene CIS-FACTORIAL HepG2 Assay for human Myelocytomatosis (Myc) Proto-Oncogene Transcription Factor (AID 2282990); conditions: HepG2, Attagene cis-reporter transcription factor activity; actives raise or lower the signal
Myc proto-oncogene protein (Homo sapiens), sequence (P01106 whole entry, looked up, the tested form may be a part): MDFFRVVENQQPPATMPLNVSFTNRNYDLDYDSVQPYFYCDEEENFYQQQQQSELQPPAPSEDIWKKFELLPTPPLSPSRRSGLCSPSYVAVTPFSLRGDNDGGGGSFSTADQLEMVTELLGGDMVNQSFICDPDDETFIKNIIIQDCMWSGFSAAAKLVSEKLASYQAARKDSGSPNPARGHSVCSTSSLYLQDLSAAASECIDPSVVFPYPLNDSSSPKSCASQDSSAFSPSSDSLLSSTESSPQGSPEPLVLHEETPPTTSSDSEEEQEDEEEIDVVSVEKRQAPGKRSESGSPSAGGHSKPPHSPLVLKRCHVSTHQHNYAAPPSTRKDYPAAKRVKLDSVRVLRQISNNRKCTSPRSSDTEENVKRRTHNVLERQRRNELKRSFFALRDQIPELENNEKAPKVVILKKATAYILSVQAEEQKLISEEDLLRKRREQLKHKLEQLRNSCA
In short: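 After 24 h chemical treatment of HepG2 cells carrying multiplexed cis-regulated reporter constructs, reporter transcripts quantified by RT-PCR and capillary electrophoresis of fluorescent fragments. Gain or loss fitted against DMSO baseline.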

[2] = ATG_NF_kB_CIS: Attagene CIS-FACTORIAL HepG2 Assay for human Nuclear Factor Kappa B (NF-kB) (AID 2282991); conditions: HepG2 Attagene cis-factorial NF-kB reporter mRNA; actives raise or lower the signal
In short: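 Multiplexed cis-reporter assay in transiently transfected HepG2. 24 h treatment; RNA isolated, RT-PCR, labelled fragments resolved by CE. DMSO baseline.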

[3] = ATG_NRF2_ARE_CIS: Attagene CIS-FACTORIAL HepG2 Assay for human Nuclear Factor Erythroid 2 Related Factor 2 (NFR2) response to Antioxidant Response Elements (ARE) (AID 2282992); conditions: HepG2 Attagene ARE/NRF2 reporter, transcription factor activity; actives raise or lower the signal
In short: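 Using transiently transfected HepG2 cells exposed for 24 h, reporter mRNA levels were determined by RT-PCR with fluorescent primer extension and capillary electrophoresis, analysed for gain or loss of signal against DMSO.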

[4] = ATG_Oct_MLP_CIS: Attagene CIS-FACTORIAL HepG2 Assay for human Octamer-Binding Transcription Factor (Oct) (AID 2282993); conditions: HepG2 Attagene cis-factorial Oct reporter, mRNA; actives raise or lower the signal
In short: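 HepG2 cells transiently transfected with cis-element-driven reporter transcription units (endogenous TF activity); 24 h compound exposure. Reporter mRNA quantified by RT-PCR, 6-FAM labelling, HpaI digestion and capillary electrophoresis; bidirectional fit versus DMSO baseline.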

[5] = BSK_3C_uPAR: BioMAP Diversity Plus: 3C Assay for Urokinase-type plasminogen activator receptor (uPAR) Biomarker Activity (AID 2282998); conditions: BioMAP 3C HUVEC, uPAR biomarker ELISA; actives raise or lower the signal
In short: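 Primary human umbilical vein endothelial cells, 3C system; surface uPAR measured by ELISA 24 h after dosing. Cytotoxicity via SRB total protein in parallel cultures; bidirectional fit against DMSO.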

[6] = BSK_3C_VCAM1: BioMAP Diversity Plus: 3C Assay for Vascular cell adhesion molecule 1 (VCAM1) Biomarker Activity (AID 2282999); conditions: BioMAP 3C HUVEC, VCAM1 ELISA, cytokine-stimulated; actives raise or lower the signal
In short: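 Activity fitted in both directions relative to DMSO, with ELISA measurement of the surface marker on primary HUVEC (3C) at 24 h post-treatment; parallel SRB staining (0.1% SRB, TCA-fixed, 560 nm) flagged overt cytotoxicity.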

[7] = BSK_4H_Eotaxin3: BioMAP Diversity Plus: 4H Assay for Eotaxin 3 Biomarker Activity (AID 2283000); conditions: primary human endothelial cells (HUVEC); actives raise or lower the signal;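 also: CCL26 protein level quantified by ELISA in parallel with SRB cytotoxicity check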
In short: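 ELISA quantitation of CCL26 (Eotaxin-3) protein from chemically dosed human vascular endothelial cells at 24 h; increases and decreases both scored relative to DMSO-treated baseline.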

[8] = target: human Peroxisome Proliferator-activated Receptor delta (PPARd), PPARD (gene 5467) (UniProt Q03181); assay: ATG_PPARd_TRANS: Attagene TRANS-FACTORIAL HepG2 Assay for human Peroxisome Proliferator-activated Receptor delta (PPARd) (AID 2283002; active = hit-call score of the fitted dose curve at least 0.9, where 1 is the maximum)
human Peroxisome Proliferator-activated Receptor delta (PPARd), PPARD (gene 5467), sequence (Q03181 whole entry, looked up, the tested form may be a part): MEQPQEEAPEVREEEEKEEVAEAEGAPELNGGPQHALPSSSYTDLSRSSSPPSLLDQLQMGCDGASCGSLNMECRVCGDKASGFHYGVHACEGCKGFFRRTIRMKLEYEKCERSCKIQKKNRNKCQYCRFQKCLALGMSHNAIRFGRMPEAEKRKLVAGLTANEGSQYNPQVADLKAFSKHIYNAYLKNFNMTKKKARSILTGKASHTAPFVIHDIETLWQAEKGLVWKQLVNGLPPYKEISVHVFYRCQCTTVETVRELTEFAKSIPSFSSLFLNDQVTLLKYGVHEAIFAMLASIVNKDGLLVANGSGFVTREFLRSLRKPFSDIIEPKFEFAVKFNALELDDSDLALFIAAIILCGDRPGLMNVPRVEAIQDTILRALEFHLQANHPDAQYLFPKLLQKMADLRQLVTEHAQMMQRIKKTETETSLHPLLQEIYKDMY
In short: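 Read-out is induced reporter mRNA, quantified by RT-PCR with fluorescent labelling and capillary electrophoresis after 24 h dosing. Cells are HepG2 transiently carrying multiple GAL4-UAS reporter units driven by exogenous NR-GAL4 chimeras; DMSO serves as baseline.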

[9] = read-out: Intercellular Adhesion Molecule 1 (ICAM1), ICAM1 (gene 3383); assay: BSK_3C_ICAM1: BioMAP Diversity Plus: 3C Assay for Intercellular Adhesion Molecule 1 (ICAM1) Biomarker Activity (AID 2283003); conditions: primary human endothelial cells (HUVEC); actives raise or lower the signal
In short: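 ELISA readout of ICAM1 in human umbilical vein endothelial cells in the 3C system, taken 24 h post-dose. Gain or loss of signal versus DMSO was fitted in both directions, with SRB total-protein staining run in parallel.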

[10] = target: human Retinoic Acid Receptor beta (RARb), RARB (gene 5915) (UniProt P10826); assay: ATG_RARb_TRANS: Attagene TRANS-FACTORIAL HepG2 Assay for human Retinoic Acid Receptor beta (AID 2283004; active = hit-call score of the fitted dose curve at least 0.9, where 1 is the maximum)
In short: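 Fluorescent capillary-electrophoresis detection of GAL4-UAS reporter mRNA defines the endpoint, with induction over DMSO-treated wells scored as activity. Transiently transfected human hepatoma HepG2 cells expressing exogenous NR–Gal4 proteins are exposed to test chemicals for 24 h.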

[11] = target: Retinoic acid receptor alpha (Homo sapiens) (UniProt P10276); assay: ATG_RARa_TRANS: Attagene TRANS-FACTORIAL HepG2 Assay for human Retinoic Acid Receptor alpha (RARa) (AID 2283005; active = hit-call score of the fitted dose curve at least 0.9, where 1 is the maximum)
Retinoic acid receptor alpha (Homo sapiens), sequence (P10276 whole entry, looked up, the tested form may be a part): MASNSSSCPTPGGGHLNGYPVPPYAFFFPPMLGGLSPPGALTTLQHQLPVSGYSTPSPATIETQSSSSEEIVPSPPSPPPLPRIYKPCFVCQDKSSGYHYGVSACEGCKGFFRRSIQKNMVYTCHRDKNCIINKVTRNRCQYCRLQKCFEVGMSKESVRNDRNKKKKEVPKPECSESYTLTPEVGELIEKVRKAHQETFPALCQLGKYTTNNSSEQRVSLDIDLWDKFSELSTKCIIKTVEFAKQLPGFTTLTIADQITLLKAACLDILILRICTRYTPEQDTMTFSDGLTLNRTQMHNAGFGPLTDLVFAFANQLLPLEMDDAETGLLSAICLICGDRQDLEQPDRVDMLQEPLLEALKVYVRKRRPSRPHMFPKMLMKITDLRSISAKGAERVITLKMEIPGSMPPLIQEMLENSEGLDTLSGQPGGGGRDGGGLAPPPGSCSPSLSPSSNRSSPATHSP
In short: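 Reporter transcripts, measured by RT-PCR with fluorescent labeling and capillary electrophoresis after 24 h dosing, reflect activity of an exogenous human RARa–GAL4 fusion in transiently transfected HepG2. Fitted for increase relative to DMSO.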

[12] = BSK_3C_Proliferation: Cell Proliferation Assessment in the BioMAP Diversity Plus: 3C Assay (AID 2283006); conditions: primary human endothelial cells (HUVEC);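 as to AC50: potency may reflect either rise or fall in cell number versus DMSO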
In short: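 Proliferation as total protein: sulforhodamine B (0.1%) stain of TCA-fixed subconfluent human umbilical vein endothelial cells, absorbance 560 nm, 48 h after dosing. Activity fitted in both directions against DMSO baseline.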

[13] = target: Peroxisome proliferator-activated receptor gamma (Homo sapiens) (UniProt P37231); assay: ATG_PPARg_TRANS: Attagene TRANS-FACTORIAL HepG2 Assay for human Peroxisome Proliferator-activated Receptor-gamma (PPARg) (AID 2283007; active = hit-call score of the fitted dose curve at least 0.9, where 1 is the maximum)
Peroxisome proliferator-activated receptor gamma (Homo sapiens), sequence (P37231 whole entry, looked up): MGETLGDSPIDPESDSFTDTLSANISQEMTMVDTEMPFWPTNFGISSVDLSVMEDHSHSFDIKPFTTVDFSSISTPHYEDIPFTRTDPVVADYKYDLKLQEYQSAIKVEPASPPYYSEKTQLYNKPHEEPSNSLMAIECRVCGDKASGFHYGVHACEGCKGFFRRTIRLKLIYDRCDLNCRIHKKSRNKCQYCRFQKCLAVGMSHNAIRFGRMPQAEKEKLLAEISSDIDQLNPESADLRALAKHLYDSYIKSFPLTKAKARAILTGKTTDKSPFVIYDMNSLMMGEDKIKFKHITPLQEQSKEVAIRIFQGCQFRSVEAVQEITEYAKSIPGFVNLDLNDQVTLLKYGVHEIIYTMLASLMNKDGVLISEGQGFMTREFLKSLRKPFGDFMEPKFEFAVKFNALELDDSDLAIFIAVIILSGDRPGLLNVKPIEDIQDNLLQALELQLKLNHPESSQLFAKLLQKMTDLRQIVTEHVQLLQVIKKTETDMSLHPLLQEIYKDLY
In short: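 Human hepatoma HepG2, transient MRTU transfection, 24 h treatment. mRNA reporter signal by RT-PCR plus capillary electrophoresis, fluorescence detection; fitted for increase over DMSO negative control.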

[14] = target: Nuclear receptor subfamily 1 group I member 2 (Homo sapiens) (UniProt O75469); assay: ATG_PXR_TRANS: Attagene TRANS-FACTORIAL HepG2 Assay for human Pregnane X Receptor (PXR) (AID 2283008; active = hit-call score of the fitted dose curve at least 0.9, where 1 is the maximum)
Nuclear receptor subfamily 1 group I member 2 (Homo sapiens), sequence (O75469 whole entry, looked up, the tested form may be a part): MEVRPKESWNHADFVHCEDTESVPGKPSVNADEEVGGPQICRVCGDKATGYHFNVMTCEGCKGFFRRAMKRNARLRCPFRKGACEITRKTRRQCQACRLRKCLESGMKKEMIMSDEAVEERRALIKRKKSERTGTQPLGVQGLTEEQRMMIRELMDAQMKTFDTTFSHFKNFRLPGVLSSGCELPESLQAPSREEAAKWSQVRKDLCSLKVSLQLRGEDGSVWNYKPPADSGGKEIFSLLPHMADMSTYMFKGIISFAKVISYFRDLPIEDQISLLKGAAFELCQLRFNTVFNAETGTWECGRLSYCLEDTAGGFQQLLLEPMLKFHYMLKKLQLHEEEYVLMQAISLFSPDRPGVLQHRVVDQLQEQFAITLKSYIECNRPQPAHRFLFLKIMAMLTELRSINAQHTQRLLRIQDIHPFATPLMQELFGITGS
In short: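 Multiplexed TRANS reporter panel in HepG2; this component tracks PXR-Gal4-driven reporter mRNA after 24 h dosing, measured by RT-PCR with capillary electrophoresis fluorescence, fitted against DMSO.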

[15] = target: human RAR-related Orphan Receptor gamma (RORg), RORC (gene 6097) (UniProt P51449); assay: ATG_RORg_TRANS: Attagene TRANS-FACTORIAL HepG2 Assay for human RAR-related Orphan Receptor gamma (RORg) (AID 2283011; active = hit-call score of the fitted dose curve at least 0.9, where 1 is the maximum)
human RAR-related Orphan Receptor gamma (RORg), RORC (gene 6097), sequence (P51449 whole entry, looked up, the tested form may be a part): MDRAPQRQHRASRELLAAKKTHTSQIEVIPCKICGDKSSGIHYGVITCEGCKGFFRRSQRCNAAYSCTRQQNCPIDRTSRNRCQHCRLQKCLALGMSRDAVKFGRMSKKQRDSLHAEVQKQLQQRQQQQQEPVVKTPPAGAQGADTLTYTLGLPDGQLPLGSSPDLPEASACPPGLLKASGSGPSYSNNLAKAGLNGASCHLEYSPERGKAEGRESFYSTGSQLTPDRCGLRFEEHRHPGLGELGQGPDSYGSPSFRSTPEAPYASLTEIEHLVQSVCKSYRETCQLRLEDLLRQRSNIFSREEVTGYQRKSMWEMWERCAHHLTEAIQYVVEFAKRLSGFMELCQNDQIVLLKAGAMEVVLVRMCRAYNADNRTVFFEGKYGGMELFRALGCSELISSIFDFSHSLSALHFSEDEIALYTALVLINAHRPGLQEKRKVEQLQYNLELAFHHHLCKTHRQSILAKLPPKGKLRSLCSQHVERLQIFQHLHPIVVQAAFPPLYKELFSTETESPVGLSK
In short: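 Chimeric RORg-Gal4 transactivation in transfected HepG2; 24 h exposure; RT-PCR/capillary electrophoresis readout of reporter mRNA, DMSO baseline.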

[16] = target: human Peroxisome Proliferator-activated Receptor alpha (PPARa), PPARA (gene 5465) (UniProt Q07869); assay: ATG_PPARa_TRANS: Attagene TRANS-FACTORIAL HepG2 Assay for human Peroxisome Proliferator-activated Receptor alpha (PPARa) (AID 2283001; active = hit-call score of the fitted dose curve at least 0.9, where 1 is the maximum;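 as to AC50: potency for gain of reporter signal over DMSO so agonist or activator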)
human Peroxisome Proliferator-activated Receptor alpha (PPARa), PPARA (gene 5465), sequence (Q07869 whole entry, looked up, the tested form may be a part): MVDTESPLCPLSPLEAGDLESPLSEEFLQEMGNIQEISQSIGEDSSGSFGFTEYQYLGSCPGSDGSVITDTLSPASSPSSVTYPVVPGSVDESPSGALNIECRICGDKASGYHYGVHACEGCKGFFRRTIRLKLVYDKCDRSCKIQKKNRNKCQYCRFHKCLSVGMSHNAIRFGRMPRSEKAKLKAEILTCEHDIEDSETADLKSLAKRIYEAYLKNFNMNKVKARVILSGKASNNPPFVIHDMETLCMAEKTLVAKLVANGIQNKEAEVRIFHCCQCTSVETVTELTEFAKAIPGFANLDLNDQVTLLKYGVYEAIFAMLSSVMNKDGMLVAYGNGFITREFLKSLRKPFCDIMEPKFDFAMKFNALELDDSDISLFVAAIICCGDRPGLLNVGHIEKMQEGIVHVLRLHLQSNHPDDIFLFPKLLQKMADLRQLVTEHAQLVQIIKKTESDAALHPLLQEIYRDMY
In short: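 Reporter transcripts quantified by RT-PCR plus capillary electrophoresis after 24 h treatment, fitted upward relative to DMSO. Cells: human HepG2 transiently carrying multiple GAL4-UAS reporter units driven by NR-Gal4 chimeras.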

[17] = target: human RAR-related Orphan Receptor beta (RORb), RORB (gene 6096) (UniProt Q92753); assay: ATG_RORb_TRANS: Attagene TRANS-FACTORIAL HepG2 Assay for human RAR-related Orphan Receptor beta (RORb) (AID 2283010; active = hit-call score of the fitted dose curve at least 0.9, where 1 is the maximum)
human RAR-related Orphan Receptor beta (RORb), RORB (gene 6096), sequence (Q92753 whole entry, looked up, the tested form may be a part): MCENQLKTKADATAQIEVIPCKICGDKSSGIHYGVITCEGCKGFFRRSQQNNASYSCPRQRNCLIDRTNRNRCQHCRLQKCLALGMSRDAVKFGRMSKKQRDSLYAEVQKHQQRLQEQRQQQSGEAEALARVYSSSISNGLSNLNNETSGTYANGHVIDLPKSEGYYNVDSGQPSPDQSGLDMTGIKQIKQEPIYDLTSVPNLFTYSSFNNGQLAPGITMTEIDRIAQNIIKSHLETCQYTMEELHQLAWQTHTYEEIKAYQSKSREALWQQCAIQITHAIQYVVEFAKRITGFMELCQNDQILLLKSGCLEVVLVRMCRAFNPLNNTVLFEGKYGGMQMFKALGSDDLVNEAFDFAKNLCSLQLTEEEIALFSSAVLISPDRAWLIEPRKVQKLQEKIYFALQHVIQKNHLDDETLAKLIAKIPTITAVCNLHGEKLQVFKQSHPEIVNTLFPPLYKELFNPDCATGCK
In short: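 Read-out is reporter mRNA induction, quantified by RT-PCR with fluorescent capillary electrophoresis, 24 h post-dose in transiently transfected HepG2 expressing exogenous NR-Gal4 chimera. Activity fitted upward versus DMSO.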

[18] = BSK_3C_TissueFactor: BioMAP Diversity Plus: 3C Assay for Tissue Factor Biomarker Activity (AID 2282997); conditions: BioMAP 3C HUVEC, tissue factor biomarker readout; actives raise or lower the signal
In short: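 In this endothelial system, HUVEC are treated for 24 h and Tissue Factor is assessed by ELISA, normalised to DMSO.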

[19] = target: human Retinoic Acid Receptor gamma (RARg), RARG (gene 5916) (UniProt P13631); assay: ATG_RARg_TRANS: Attagene TRANS-FACTORIAL HepG2 Assay for human Retinoic Acid Receptor gamma (RARg) (AID 2283009; active = hit-call score of the fitted dose curve at least 0.9, where 1 is the maximum)
human Retinoic Acid Receptor gamma (RARg), RARG (gene 5916), sequence (P13631 whole entry, looked up, the tested form may be a part): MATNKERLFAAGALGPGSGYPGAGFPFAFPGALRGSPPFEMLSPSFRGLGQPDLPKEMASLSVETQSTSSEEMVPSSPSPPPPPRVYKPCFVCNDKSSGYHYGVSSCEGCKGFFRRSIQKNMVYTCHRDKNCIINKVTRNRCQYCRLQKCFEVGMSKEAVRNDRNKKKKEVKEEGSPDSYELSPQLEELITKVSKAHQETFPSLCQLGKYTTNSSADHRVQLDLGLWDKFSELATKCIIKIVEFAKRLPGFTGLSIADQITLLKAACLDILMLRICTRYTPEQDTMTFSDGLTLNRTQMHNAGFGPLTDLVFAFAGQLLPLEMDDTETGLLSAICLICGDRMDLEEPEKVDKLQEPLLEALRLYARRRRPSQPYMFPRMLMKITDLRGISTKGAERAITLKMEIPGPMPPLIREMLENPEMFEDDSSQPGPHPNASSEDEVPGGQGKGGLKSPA
In short: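 Transactivation of exogenous RARg-Gal4 fusion measured as reporter transcript induction after 24 h in transfected HepG2 cells. RNA reverse-transcribed, amplified, fluorescently labeled and resolved by capillary electrophoresis; increase relative to DMSO.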

[20] = target: Cellular tumor antigen p53 (Homo sapiens) (UniProt P04637); assay: ATG_p53_CIS: Attagene CIS-FACTORIAL HepG2 Assay for human p53 Transcription Factor (AID 2282994); conditions: HepG2 p53 cis-element reporter, Attagene mRNA; actives raise or lower the signal
Cellular tumor antigen p53 (Homo sapiens), sequence (P04637 whole entry, looked up, the tested form may be a part): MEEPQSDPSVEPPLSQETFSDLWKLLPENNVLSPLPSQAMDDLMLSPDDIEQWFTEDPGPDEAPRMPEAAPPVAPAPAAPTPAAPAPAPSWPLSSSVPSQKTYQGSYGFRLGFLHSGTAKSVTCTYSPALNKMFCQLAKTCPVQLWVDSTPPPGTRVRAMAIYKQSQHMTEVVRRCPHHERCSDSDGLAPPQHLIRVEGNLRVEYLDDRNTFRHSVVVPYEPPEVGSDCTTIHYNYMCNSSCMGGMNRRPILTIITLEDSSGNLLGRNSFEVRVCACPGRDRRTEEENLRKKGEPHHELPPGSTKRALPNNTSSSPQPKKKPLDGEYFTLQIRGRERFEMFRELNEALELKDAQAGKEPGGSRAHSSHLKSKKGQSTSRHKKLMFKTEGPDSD
In short: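 In HepG2 cells, reporter transcription units under cis-regulatory promoters were transiently introduced. Following 24 h treatment, RNA was processed to labelled, digested cDNA fragments read by capillary electrophoresis; fitting was bidirectional versus DMSO.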

Measured: AC50

OC(Cc1ccccc1Cl)(Cn1cncn1)C1(Cl)CC1 (stereo unspecified)
active: [5] 16.5 µM | [14] 7.37 µM
not listed: [16] | [17] | [18] | [19] | [20]
inactive: all other assays above

Nc1ccc(Br)cc1
inactive: [1] | [2] | [3] | [4] | [16] | [8] | [13] | [14] | [17] | [15]

CC(=Cc1ccccc1)[N+](=O)[O-]
active: [1] 18.6 µM | [2] 11.1 µM | [3] 2.61 µM | [16] 11.1 µM | [13] 3.91 µM
inactive: [4] | [17]

Nc1ccc(N)cc1
active: [3] 11.5 µM and 12.4 µM
not listed: [8] | [10] | [14] | [18] | [19] | [20]
inactive: all other assays above

NC(=O)CCl
active: [3] 78.2 µM
not listed: [16] | [20]
inactive: all other assays above

N#Cc1ccncc1
inactive: [1] | [2] | [3] | [4] | [16] | [8] | [10] | [11] | [14] | [19] | [17]

Cc1ccc(CCl)cc1
inactive: [1] | [2] | [3] | [4] | [20] | [13] | [15]

O=NN1CCCCCC1
inactive: [1] | [2] | [3] | [4] | [20] | [13] | [14]

c1csc(-c2ccc(-c3cccs3)s2)c1
inactive: [1] | [2] | [16] | [8] | [17]
active: [3] 1.22 µM | [4] 1.62 µM | [13] 1.7 µM | [14] 8.5 µM

CC(C)(C)c1ccccc1O
active: [2] 164 µM | [4] 138 µM | [14] 15.4 µM
not listed: [10] | [11] | [17] | [18] | [19] | [20]
inactive: all other assays above

C#C[C@]1(O)CC[C@H]2[C@@H]3CCC4=CC(=O)CC[C@]4(C)[C@H]3CC[C@@]21C
inactive: [1] | [2] | [3] | [4] | [20] | [15]

O=S(=O)(F)C(F)(F)C(F)(F)C(F)(F)C(F)(F)F
inactive: [1] | [2] | [3] | [4] | [16] | [8] | [13] | [14]

CC1(C)[C@H](/C=C2\CCSC2=O)[C@@H]1C(=O)OCc1coc(Cc2ccccc2)c1
active: [3] 35.8 µM | [13] 1.05 µM | [14] 0.731 µM
inactive: [1] | [2] | [4] | [16] | [8] | [17]

Oc1c(Br)cc(Br)cc1Br
active: [3] 26.9 µM | [4] 57.1 µM | [5] 30.1 µM | [6] 31.4 µM | [16] 13.3 µM | [12] 27.4 µM | [13] 11.9 µM | [14] 7.95 µM
not listed: [15] | [20]
inactive: all other assays above

Cc1cccc(OP(=O)(Oc2cccc(C)c2)Oc2cccc(C)c2)c1
active: [3] 21.9 µM | [12] 8.53 µM | [13] 13.9 µM | [14] 0.521 µM
inactive: [1] | [4] | [20] | [5] | [6] | [7] | [8] | [9]

Nc1ccc(-c2ccccc2)cc1
inactive: [1] | [2] | [4] | [8] | [14] | [17]
active: [3] 32 µM

CN(C)CCN(C)C
inactive: [1] | [2] | [3] | [4] | [8] | [11] | [14] | [17] | [15]
